A number with no mark means an inactive call. Records with an inconclusive call do not appear. A call without a number means that no potency is given here. Activity calls are given as the source filed them. Calls come from the whole dose curve; as a rule, active = well fitted curve in the direction sought with a large enough effect; inconclusive = small, poorly fitted or top-dose-only effect, or another doubt; inactive = no such curve, though single readings can be large; an effect the other way counts as inactive or inconclusive.
How the values were obtained:
[1] = target: Glutathione peroxidase 1 (Homo sapiens) (UniProt P07203); test: Primary qHTS Assay for Inhibitors of Recombinant Selenoprotein Glutathione Peroxidase 1 (GPX1) (AID 1845191); conditions: recombinant GPX1, GR-coupled NADPH fluorescence, 15 min; series mostly up to 48.8 µM; note: nearly all actives have a fitted effect of over 65% in size
Summary of the method: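 NADPH consumption tracked by fluorescence at 340/450 nm between t=0 and t=15 min, room temperature. Final mix: 10 nM GPX1, 100 nM glutathione reductase, 1 mM GSH, 0.5 mM NADPH, 0.5 mM cumene hydroperoxide, 0.01% BSA; 30 min compound–enzyme preincubation.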

[2] = target: Phospholipid hydroperoxide glutathione peroxidase GPX4 (Homo sapiens) (UniProt P36969); test: Primary qHTS Assay for Inhibitors of Recombinant Selenoprotein Glutathione Peroxidase 4 (GPX4) (AID 1845192); conditions: recombinant GPX4, GR-coupled NADPH fluorescence, 15 min; series mostly up to 50 µM; note: nearly all actives have a fitted effect of over 65% in size
Summary of the method: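 NADPH consumption followed by fluorescence at 340/450 nm, t=0 and after 15 min at room temperature. Reaction started with cumene hydroperoxide (0.5 mM final) after 30 min compound–GPX4 preincubation; final 200 nM GPX4, 100 nM GR, 1 mM GSH, 0.5 mM NADPH.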

[3] = target: Luciferin 4-monooxygenase (Photinus pyralis) (UniProt P08659); test: Primary firefly luciferase (FLuc) qHTS assay for identification of artifact compounds. (AID 1845220); conditions: purified firefly luciferase, luminescence, 5 min; series mostly up to 54.1 µM; note: nearly all actives have a fitted effect of over 60% in size
Summary of the method: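 Cell-free, 1536-well qHTS. Buffer pH 7.6 with 0.01% Tween-20 and 0.05% BSA; 10 uM D-luciferin, 10 uM ATP; 10 nM P. pyralis luciferase; luminescence after 5 min.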

[4] = Primary fluorescence-based thiol-reactive (MSTI) qHTS assay for identification of artifact compounds. (AID 1845221); conditions: MSTI thiol-reactivity probe, 1 h; series mostly up to 53.8 µM; note: nearly all actives have a fitted effect of over 65% in size; note: potency is the fitted concentration of half-maximal effect;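 for activity change, negative = thiol reactive: thiol-reactive compounds lower the probe fluorescence signal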
Summary of the method: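 MSTI probe at 4 uM final in 2% DMSO/PBS pH 7.4; compounds, 1 h at room temperature in dark. Fluorescence Ex/Em 525/598 nm, normalised to Acetyl-MSTI and MSTI, fitted to 4-parameter Hill.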

[5] = system: Nanoluciferase (engineered Oplophorus gracilirostris luciferase); test: Primary Nanoluciferase (NLuc) qHTS assay for identification of artifact compounds. (AID 1845222); conditions: NLuc-conditioned medium, Nano-Glo luminescence, 5 min; series mostly up to 54.1 µM
Summary of the method: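 Compounds are pinned into diluted (1:55) conditioned medium of NLuc-expressing S16 cells and held 15 min at room temperature protected from light. Nano-Glo substrate follows, and luminescence is read 5 min later.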

[6] = Primary redox qHTS assay for identification of artifact compounds. (AID 1845223); conditions: Amplex Red/HRP redox cycling with DTT, fluorescence; series mostly up to 53.8 µM
Summary of the method: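 Redox-cycling detection via DTT (250 uM final) oxidation coupled to Amplex Red (25 uM)/HRP (250 mU/mL) in HBSS. 15 min preincubation plus 30 min after DTT, room temperature. Ex/Em 525/598 nm; 4-parameter Hill fit against DMSO and 10 uM DA3003.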

Phospholipid hydroperoxide glutathione peroxidase GPX4 (Homo sapiens), sequence (P36969 whole entry, looked up): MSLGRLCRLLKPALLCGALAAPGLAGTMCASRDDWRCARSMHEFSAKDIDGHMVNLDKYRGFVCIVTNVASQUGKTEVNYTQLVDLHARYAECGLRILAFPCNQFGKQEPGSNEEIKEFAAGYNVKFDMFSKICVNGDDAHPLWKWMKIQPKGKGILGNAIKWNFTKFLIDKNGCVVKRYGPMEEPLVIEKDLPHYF
Glutathione peroxidase 1 (Homo sapiens), sequence (P07203 whole entry, looked up): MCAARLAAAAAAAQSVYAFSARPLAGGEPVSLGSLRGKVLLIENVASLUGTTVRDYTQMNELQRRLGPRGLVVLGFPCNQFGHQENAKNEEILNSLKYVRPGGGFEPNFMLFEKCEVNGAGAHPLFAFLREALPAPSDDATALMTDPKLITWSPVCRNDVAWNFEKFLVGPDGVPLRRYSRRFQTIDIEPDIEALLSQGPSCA

Compound	Potency [1]	Potency [2]	Potency [3]	Potency [4]	Potency [5]	Potency [6]	outcome [1]	activity change, negative = inhibition [2]	activity change, negative = inhibition [3]	activity change, negative = thiol reactive [4]	activity, negative = inhibition [5]	redox activity (% of DA3003) [6]
N#Cc1cnc2cnc(NCc3cccnc3)cc2c1Nc1ccc(F)c(Cl)c1	inactive	inactive	inactive	inactive	inactive	inactive	–	–	–	–	–	–
CC(=O)O[C@H]1C[C@@]2(C)[C@@H](CC[C@H]3[C@@]4(C)C=CC(=O)[C@@H](C)[C@@H]4[C@H](O)C(=O)[C@@]32C)/C1=C(/CCC=C(C)C)C(=O)O	inactive	inactive	inactive	inactive	inactive	inactive	–	–	–	–	–	–
N[C@@]1(C(=O)O)CC[C@H]2[C@H](C(=O)O)[C@H]21	inactive	inactive	inactive	inactive	inactive	inactive	–	–	–	–	–	–
O=C(Nc1ccccc1-c1cn2c(CN3CCNCC3)csc2n1)c1ccc2ccccc2n1	inactive	inactive	inactive	inactive	inactive	inactive	–	–	–	–	–	–
C/C(=C\CC[C@@H](C)[C@H]1CC(O)[C@@]2(C)C3CC[C@H]4C(C)(C)[C@@H](OC5OCC(O)C(O)C5OC5OC(CO)C(O)C(O)C5O)CC[C@@]45C[C@@]35CC(O)[C@]12C)C(=O)O (stereo partly drawn)	inactive	inactive	inactive	inactive	inactive	inactive	–	–	–	–	–	–
O=C(NCc1cccc(O)c1)c1cc2cc(F)ccc2[nH]1	inactive	inactive	inactive	inactive	inactive	inactive	–	–	–	–	–	–
O=C(NCC(O)CO)c1ccncc1Nc1ccc(I)cc1F (stereo not drawn)	inactive	inactive	inactive	inactive	inactive	inactive	–	–	–	–	–	–
CC1(C)CCCC2(C)C1C(O)C=C(CO)C2(O)CO (stereo not drawn)	inactive	inactive	inactive	inactive	inactive	inactive	–	–	–	–	–	–
CC(=O)OC1CC2(C)C3=CCC4(C)C5C(O)C(O)C(C(C)C)C5(C)CCC4(C)C3CCC2C(C)(C)C1OC1OC(CO)C(O)C(O)C1O (stereo not drawn)	inactive	inactive	inactive	inactive	inactive	inactive	–	–	–	–	–	–
CC/C=C\CCO[C@@H]1O[C@H](CO)[C@@H](O)[C@H](O)[C@H]1O	inactive	inactive	inactive	5.97 µM (active)	inactive	inactive	–	–	–	–	–	–
Cc1cccc2c1NC(=O)C2(c1ccc(O)cc1)c1ccc(O)cc1	inactive	inactive	inactive	inactive	inactive	inactive	–	–	–	–	–	–
CCC(O)(C(=O)OCc1ccccc1NC(=O)CCC(=O)O)C(C)O (stereo not drawn)	inactive	inactive	inactive	inactive	inactive	inactive	–	–	–	–	–	–
C=CC(=O)N1CCN(C(=O)CNc2cc(I)c(Cl)cc2O)CC1	inactive	inactive	inactive	8.44 µM (active)	inactive	inactive	–	–	–	–	–	–
C/C1=C\CC[C@]2(C)O[C@@H]2[C@H](O)[C@H](C(C)C)[C@H](OC(=O)/C=C/c2ccccc2)C1	inactive	inactive	inactive	inactive	inactive	inactive	–	–	–	–	–	–
C[C@@H]1O[C@@H](O[C@H]2[C@H](OC(=O)[C@]34CCC(C)(C)C[C@H]3C3=CCC5[C@@]6(C)C[C@H](O)[C@H](O[C@@H]7O[C@H](CO)[C@@H](O)[C@H](O)[C@H]7O)[C@@](C)(CO)C6[C@H](O)C[C@@]5(C)[C@]3(C)C[C@H]4O)OC[C@H](O)[C@@H]2O)[C@H](O)[C@H](O)[C@H]1O[C@@H]1OC[C@@H](O)[C@H](O[C@H]2OC[C@](O)(CO)[C@H]2O)[C@H]1O (stereo partly drawn)	–	–	–	–	–	–	inactive [at 9.52 µM]	1.35% [at 9.73 µM]	2.14% [at 11.6 µM]	482% [at 11.5 µM]	4.86% [at 11.6 µM]	4.44% [at 11.5 µM]
COc1ncc(Nc2ncc([C@H](C)N3CCN(S(C)(=O)=O)CC3)cc2-c2nc(C)nc(N)n2)cc1F	inactive	inactive	inactive	inactive	inactive	inactive	–	–	–	–	–	–
CCCCNc1ccc(-c2ccc(CN3CCOCC3)cn2)c(NC2CCC(O)CC2)c1 (stereo not drawn)	inactive	inactive	inactive	inactive	inactive	inactive	–	–	–	–	–	–
CC(C)[C@@H]1C(=O)N(S(C)(=O)=O)[C@@H]2CCN(C(=O)/C=C/CN3CCCCC3)[C@H]21	inactive	inactive	inactive	inactive	inactive	inactive	–	–	–	–	–	–
CCC(C)C(=O)OC1CC(O)C23C4OCC5(C(O)CC2C1(C)C(O)O4)C3C(=O)CC1(C)C(c2ccoc2)CC2OC215 (stereo not drawn)	inactive	inactive	inactive	inactive	inactive	inactive	–	–	–	–	–	–

Compound	Potency [1]	Potency [2]	Potency [3]	Potency [4]	Potency [5]	Potency [6]	outcome [1]	activity change, negative = inhibition [2]	activity change, negative = inhibition [3]	activity change, negative = thiol reactive [4]	activity, negative = inhibition [5]	redox activity (% of DA3003) [6]
C[C@H](C/C=C/C(C)(C)O)[C@H]1CC[C@@]2(C)[C@@H]3[C@@H](O[C@@H]4O[C@H](CO)[C@@H](O)[C@H](O)[C@H]4O)C=C4C(CC[C@H](O)C4(C)C)[C@]3(C=O)CC[C@]12C (stereo partly drawn)	inactive	inactive	inactive	inactive	inactive	inactive	–	–	–	–	–	–
C[C@@H]1O[C@@H](O[C@H]2[C@@H]3C=CO[C@@H](O[C@@H]4O[C@H](CO)[C@@H](O)[C@H](O)[C@H]4O)[C@@H]3[C@@]3(CO)O[C@@H]23)[C@H](OC(=O)/C=C/c2ccc(O)c(O)c2)[C@H](O)[C@H]1O	inactive	inactive	inactive	0.793 µM (active)	inactive	inactive	–	–	–	–	–	–
Cc1cc(C(=O)N2CCCCc3ccccc32)ccc1CNC(=O)N1CCC[C@H]1C(=O)N(C)C	inactive	inactive	inactive	inactive	inactive	inactive	–	–	–	–	–	–
O=S(=O)(c1ccccc1)c1cnc2c(N3CCNCC3)cccc2c1	inactive	inactive	inactive	inactive	inactive	inactive	–	–	–	–	–	–
COc1cc([C@H]2c3cc(O)c(OC)cc3C[C@@H](CO[C@@H]3O[C@H](CO)[C@@H](O)[C@H](O)[C@H]3O)[C@@H]2CO)ccc1O	inactive	inactive	inactive	8.22 µM (active)	inactive	inactive	–	–	–	–	–	–
C=C1C(O)C(O)C2(CC3C(C)=CCC4C(C)(CO)CCCC34C)OC2C1O (stereo not drawn)	inactive	inactive	inactive	inactive	inactive	inactive	–	–	–	–	–	–
CC(C)CCC1(O)C(=O)C(C)(C)C(O[C@@H]2O[C@H](CO)[C@@H](O)[C@H](O)[C@H]2O)C(C)(C)C1O (stereo partly drawn)	inactive	inactive	inactive	2.32 µM (active)	inactive	inactive	–	–	–	–	–	–
CC(C)C(=O)OC[C@H]1O[C@H](O[C@H]2O[C@H](CO)[C@@H](O)[C@H](O)[C@H]2O)[C@H](O)[C@@H](O)[C@@H]1O	inactive	inactive	inactive	inactive	inactive	inactive	–	–	–	–	–	–
O=C(O)/C=C/c1ccc(O)c(O[C@@H]2O[C@H](CO)[C@@H](O)[C@H](O)[C@H]2O)c1	inactive	inactive	inactive	4.65 µM (active)	inactive	inactive	–	–	–	–	–	–
CN(C)C(=O)NC1CCC(CCN2CCN(c3cccc(Cl)c3Cl)CC2)CC1 (stereo not drawn)	inactive	inactive	–	–	–	–	–	–	2.95% [at 11.6 µM]	20.5% [at 11.5 µM]	-1.17% [at 11.6 µM]	-4.67% [at 11.5 µM]
C[C@@H]1C[C@@H]([C@@H](O)C(C)(C)O)O[C@H]2C[C@@]3(C)C(=C12)C[C@H](O)[C@H]1[C@@]2(C)CCC(=O)C(C)(C)C2CC[C@@]13C (stereo partly drawn)	inactive	inactive	inactive	inactive	inactive	inactive	–	–	–	–	–	–
CC(=O)c1cc(C(=O)N[C@@H](C)Cn2ccc(-c3ccc(C#N)c(Cl)c3)n2)[nH]n1	inactive	inactive	inactive	inactive	inactive	inactive	–	–	–	–	–	–
C=CC[C@]12C[C@@H](OC)C(=O)C(OC)=C1O[C@@H](c1cc(OC)c3c(c1)OCO3)[C@@H]2C	inactive	inactive	inactive	inactive	inactive	inactive	–	–	–	–	–	–
C[C@@H]1O[C@@H](O[C@H]2[C@@H](OC(=O)[C@]34CCC(C)(C)CC3C3=CCC5[C@@]6(C)C[C@H](O)[C@H](O[C@@H]7O[C@H](C(=O)O)[C@@H](O)[C@H](O)[C@H]7O)[C@@](C)(C(=O)O)C6CC[C@@]5(C)[C@]3(C)CC4)OC[C@H](O)[C@@H]2O)[C@H](O)[C@H](O)[C@H]1O[C@@H]1OC[C@@H](O)[C@H](O)[C@H]1O (stereo partly drawn)	inactive	inactive	–	–	–	–	–	–	-6.45% [at 11.6 µM]	118% [at 11.5 µM]	0.813% [at 11.6 µM]	13% [at 11.5 µM]
O=c1[nH]ccc2cc(OC3CCNCC3)ccc12	inactive	inactive	inactive	inactive	inactive	inactive	–	–	–	–	–	–
CC(=O)c1cc2c(cc1O)OC(C)(C)C=C2	inactive	inactive	inactive	inactive	inactive	inactive	–	–	–	–	–	–
CC(=O)N[C@@H](C(=O)O[C@H]1CCC(C)(C)[C@@H]2CCC3=C(COC3=O)[C@@]12C)C(C)C	inactive	inactive	inactive	inactive	inactive	inactive	–	–	–	–	–	–
O=S(=O)(NC1CCC(c2cc(F)ccc2F)(S(=O)(=O)c2ccc(Cl)cc2)CC1)C(F)(F)F (stereo not drawn)	inactive	inactive	inactive	inactive	inactive	inactive	–	–	–	–	–	–
C=C[C@@](C)(O)CC/C=C(\C)C(=O)O[C@@H]1[C@@H]2O[C@]2(C)[C@H]2[C@H](O[C@@H]3O[C@H](CO)[C@@H](O)[C@H](O)[C@H]3O)OC=C[C@@]12O	inactive	inactive	inactive	inactive	inactive	inactive	–	–	–	–	–	–

From PubChem BioAssay (NCATS)
